Screening data from PubChem.
Compounds with a hit are over-represented: about 4.1% of the library has one in this group of screens.
tim23-1 inh: growth inhibitors of tim23-1 mutant yeast, primary screen, luminescence, uHTS; S. cerevisiae tim23-1 growth, BacTiter-Glo luminescence, 24 h; inhibition, % at 20 µM; 1.3% of 330,000 active; AID 463212, 2010;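 active means growth inhibition of the mutant yeast at or above 50%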;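 further: temperature-sensitive mutant grown at 25 °C; plate controls were DMSO-treated mutant yeast for no effect and medium wells lacking yeast for full effect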
tim10-1 inh: growth inhibitors of tim10-1 mutant yeast, primary screen, luminescence, uHTS; AID 463190, 2010; 2.2% of 330,000 active; inhibition, % at 20 µM; S. cerevisiae tim10-1 ts strain growth, BacTiter-Glo, 24 h;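 active means inhibition of at least 40%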;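 further: mutant grown at 25 °C; 0% = DMSO wells with yeast and 100% = wells holding no yeast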
TIM10 inh: growth inhibitors of isogenic TIM10 control yeast, primary screen, counter-screen for tim10-1 yeast inhibitor project, luminescence, uHTS; S. cerevisiae TIM10 strain growth, BacTiter-Glo luminescence, 24 h; inhibition, % at 10 µM; 1.4% of 330,000 active;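 active means inhibition of 40% or more at the single tested concentration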;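 further: wild-type TIM10 isogenic control strain grown at permissive 25 °C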
NALP3 yeast inh: NALP3 inflammasome inhibitors in reconstituted yeast, primary screen, luminescence, uHTS | Yeast reconstituted NLRP3/ASC/caspase-1, beta-gal luminescence, 24 h | inhibition, % at 10 µM | 0.39% of 330,000 active;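 active means inhibition of 50% or more; inactive means inhibition below 50%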;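 further: plate controls were induced DMSO wells for no effect and uninduced yeast grown without galactose for full effect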
NALP1 yeast inh: NALP1 inflammasome inhibitors in reconstituted yeast, colorimetric, S. cerevisiae, triplicate retest; S. cerevisiae NALP1/ASC/caspase-1 growth, X-gal OD620, 72 h; 0.61% of 280,000 active; inhibition, % at 10 µM; in the data active means inhibition mostly above about 24%, no sharp cut-off; inactive means mostly below about 32%
tim23-1 confirm: tim23-1 mutant yeast growth inhibitors, confirmation, luminescence, single concentration | shares compounds with tim23-1 inh | S. cerevisiae tim23-1 growth, BacTiter-Glo luminescence, 24 h | inhibition, % at 20 µM | 83% of 4,400 active | AID 463218, 2010;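 active means inhibition above about 39% in either of two replicate wells at 20 µM, limit read from the data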;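 further: temperature-sensitive tim23-1 mutant grown at 25 °C; 0% = DMSO wells with yeast and 100% = medium wells without yeast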
An asterisk follows results filed as active.

Screening CC(=O)c1c(C(C)=O)c(C)n(NC(=O)c2ccccc2O)c1C returned tim23-1 inh 6, tim10-1 inh 4, TIM10 inh -8, NALP3 yeast inh -5 and NALP1 yeast inh 5.
For O=C(CSc1nc(C(F)(F)F)cc(=O)[nH]1)Nc1ccc2c(c1)OCCO2 the results were tim23-1 inh 12, tim10-1 inh 8, TIM10 inh 12 and NALP3 yeast inh 11.
CN1CCSc2ccc(C(=O)NCc3cccc(Br)c3)cc21 was read as tim23-1 inh 53*, tim10-1 inh 37, TIM10 inh 28, NALP3 yeast inh 11, NALP1 yeast inh 3 and tim23-1 confirm 50*.
`Oc1ccccc1C1=Nc2ncnn2C(c2ccc(F)cc2)C1` (stereo unspecified) gave tim23-1 inh -7, tim10-1 inh 11, TIM10 inh -2, NALP3 yeast inh 27 and NALP1 yeast inh 12.
`CCOc1ccc(/C=C/C(=O)c2c(O)c3ccccc3oc2=O)cc1` gave tim23-1 inh 76*, tim10-1 inh 5, TIM10 inh 13, NALP3 yeast inh 26, NALP1 yeast inh -2 and tim23-1 confirm 32.
Screening COc1cc(NC(=O)c2cccnc2)ccc1-c1cc2ccccc2oc1=O returned tim23-1 inh 6, tim10-1 inh -2, TIM10 inh -9, NALP3 yeast inh 14 and NALP1 yeast inh 16.
For CC(=O)c1c(C)[nH]c(C(=O)Nc2nccs2)c1C the results were tim23-1 inh 7, tim10-1 inh 11, TIM10 inh 4, NALP3 yeast inh 4 and NALP1 yeast inh 0.
CCCn1ncc(CN2CCC(C(=O)Nc3cccc(-c4cccc(F)c4)c3)CC2)c1C was read as tim23-1 inh -31, tim10-1 inh 6, TIM10 inh 16, NALP3 yeast inh 16 and NALP1 yeast inh 33.
For C=C1CCN([C@@H](C)C(=O)NCCCCCC)S(=O)(=O)c2ccccc21 the results were tim23-1 inh 24, tim10-1 inh 7, TIM10 inh -1, NALP3 yeast inh -4 and NALP1 yeast inh 3.
CC(C)COP(=O)(OCC(C)C)C(Nc1ccccc1)c1ccc(F)cc1 (stereo unspecified) was read as tim23-1 inh 46, tim10-1 inh 15, TIM10 inh 25, NALP3 yeast inh 4 and NALP1 yeast inh 20.
For Cc1ccc(-c2c3c(nc4sc(C(N)=O)c(N)c24)CCCC3)o1 the results were tim23-1 inh 50*, tim10-1 inh 36, TIM10 inh 2, NALP3 yeast inh -2, NALP1 yeast inh 27 and tim23-1 confirm 48*.
CCOc1cc(C(=O)Nc2cc3c(cc2N2CCOCC2)n(C)c(=O)n3C)cc(OCC)c1OCC was read as tim23-1 inh 16, tim10-1 inh 7, TIM10 inh 24, NALP3 yeast inh 6 and NALP1 yeast inh 7.
CCC(C)c1ccc(NC(=O)C2CC3CCC2C3)cc1 (stereo unspecified) was read as tim23-1 inh 52*, tim10-1 inh 24, TIM10 inh 39, NALP3 yeast inh 20 and tim23-1 confirm 51*.
Screening Fc1ccccc1N=C1NN=C(c2ccccc2)CS1 returned tim23-1 inh 20, tim10-1 inh 18, TIM10 inh -4, NALP3 yeast inh 24 and NALP1 yeast inh -2.
For O=[N+]([O-])c1ccc(O)c(Nc2c([N+](=O)[O-])ccc3nonc23)c1 the results were tim23-1 inh 14, tim10-1 inh 16, TIM10 inh 10, NALP3 yeast inh 29 and NALP1 yeast inh 4.
`COC(=O)C1=C(C)N(Cc2ccccc2)C(=S)N[C@H]1c1cccc(F)c1` gave tim23-1 inh 52*, tim10-1 inh 37, TIM10 inh 19, NALP3 yeast inh 23, NALP1 yeast inh -8 and tim23-1 confirm 38.
`CC1=NN(c2ccc(Cl)cc2)C(=O)C1C(c1ccccc1O)c1c(C)[nH]n(-c2ccc(Cl)cc2)c1=O` (stereo unspecified) gave tim23-1 inh 57*, tim10-1 inh 39, TIM10 inh 31, NALP3 yeast inh 13, NALP1 yeast inh 12 and tim23-1 confirm 49*.
Screening O=C(NC(=S)Nc1cccc(Cl)c1N1CCCCC1)c1ccco1 returned tim23-1 inh 51*, tim10-1 inh 38, TIM10 inh 34, NALP3 yeast inh -2, NALP1 yeast inh 4 and tim23-1 confirm 29.
`COc1ccccc1/C=C/C(=O)NC(=S)NC(C)C` gave tim23-1 inh 59*, tim10-1 inh -3, TIM10 inh 11, NALP3 yeast inh 21, NALP1 yeast inh 19 and tim23-1 confirm 41*.
Screening CCOC(=O)CSC1=C(C#N)C(c2ccc(C)s2)CC(=O)N1 (stereo unspecified) returned tim23-1 inh 58*, tim10-1 inh -2, TIM10 inh 22, NALP3 yeast inh 23, NALP1 yeast inh 1 and tim23-1 confirm 46*.
COc1ccccc1-n1cnnc1SCC(=O)c1c[nH]c2ccccc12 was read as tim23-1 inh -4, tim10-1 inh 18, TIM10 inh 8, NALP3 yeast inh -14 and NALP1 yeast inh 29.
C=CCc1c(C)nc(SC)nc1Nc1ccc(C(C)=O)cc1 was read as tim23-1 inh 50*, tim10-1 inh 31, TIM10 inh 11, NALP3 yeast inh 16, NALP1 yeast inh 7 and tim23-1 confirm 45*.
For C/C(=N\Nc1ccc(Cl)cc1)c1ccncc1 the results were tim23-1 inh 54*, tim10-1 inh 28, TIM10 inh 22, NALP3 yeast inh 2, NALP1 yeast inh 17 and tim23-1 confirm -15.
Screening CCOC(=O)c1sc2nc(N3CCOCC3)c3c(c2c1N)CCC3 returned tim23-1 inh 42, tim10-1 inh 32, TIM10 inh 32, NALP3 yeast inh 21 and NALP1 yeast inh 12.
Screening CCn1c(/C=N/c2nc3ccccc3n2C)nc2ccccc21 returned tim23-1 inh 56*, tim10-1 inh 31, TIM10 inh 18, NALP3 yeast inh -8, NALP1 yeast inh -14 and tim23-1 confirm 42*.
CCC(C)N1CCNCC1 (stereo unspecified) was read as tim23-1 inh 3, tim10-1 inh -2, TIM10 inh -9, NALP3 yeast inh 5 and NALP1 yeast inh 2.
Screening O=C(NC1CC1)C1CCN(C2CCN(C(=O)c3c(F)cccc3Cl)CC2)CC1 returned tim23-1 inh -8, tim10-1 inh -5, TIM10 inh 2, NALP3 yeast inh 14 and NALP1 yeast inh 1.
`O=C1c2ccccc2NC(c2ccc(-c3ccc(C(F)(F)F)cc3)o2)N1O` (stereo unspecified) gave tim23-1 inh 65*, tim10-1 inh -14, TIM10 inh 8, NALP3 yeast inh 4 and tim23-1 confirm 59*.
`Cc1ccc(S(=O)(=O)N2C[C@@H]3[C@H]4CC[C@H](C4)[C@@H]3[C@@H](C)[C@H]2C#N)cc1` gave tim23-1 inh 91*, tim10-1 inh 18, TIM10 inh 0 and tim23-1 confirm 40*.
